Several values for one entry are separate records, joined by “and”; a condition that tells them apart may be missing. Equal values may be shown once. Inconclusive results are not listed. Activity calls are given as the source filed them. Unless noted, calls follow the shape of the dose curve; as a rule, active = well fitted curve in the direction sought with a large enough effect; inconclusive = small, poorly fitted or top-dose-only effect, or another doubt; inactive = no such curve, though single readings can be large; an effect the other way counts as inactive or inconclusive.
Assays:
[1] = target: Rap guanine nucleotide exchange factor 3 (Homo sapiens) (UniProt O95398); experiment: Counterscreen qHTS for antagonist of cAMP-regulated guanine nucleotide exchange factor 3 (EPAC1) (AID 1645888);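 also: fluorescence loss as bound BODIPY-GDP is released from Rap1B; % of control where 0% means no effect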
Summary of the method: (§1)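 Measured: fluorescence of BODIPY-GDP bound to Rap1B, which falls as exchange proceeds. Conditions include 50 uM competing GDP, 5 and 30 min reads, and a later cAMP challenge for antagonist detection.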

[2] = target: Rap guanine nucleotide exchange factor 3 (Homo sapiens) (UniProt O95398); experiment: Counterscreen qHTS for agonist of cAMP-regulated guanine nucleotide exchange factor 3 (EPAC1) (AID 1645889); also: % of control where 0% means no effect; nearly all actives have a fitted effect of over 40% in size
Summary of the method: as §1

[3] = Viability counterscreen for agonist of constitutive androstane receptor (CAR) against the NCATS DSHEA and TCM libraries (AID 1794838);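 also: HepG2 cells with CYP2B6 reporter and hCAR plus 0.75 µM PK11195 antagonist; cells exposed to compound for 24 h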; also: potency is read from the fitted curve at half-maximal effect
Summary of the method: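 Multiplexed counterscreen: after 24 h compound exposure with 0.75 uM PK11195, HepG2-CYP2B6-hCAR viability was quantified fluorimetrically (CellTiter-Fluor, 405/540 nm) prior to the ONE-Glo luciferase read.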

[4] = target: Catechol O-methyltransferase (Homo sapiens) (UniProt P21964); experiment: Confirmatory Screen for Target Class Profiling of Small Molecule Inhibitors of Methyltransferases (AID 1745852; calls by dose curve; also: potency is read from the fitted curve at half-maximal effect; as to activity change, negative = inhibition: % is scaled to controls: 0 for no effect and ±100 for the full control effect); settings: MTase-Glo luminescence, SAH detection, recombinant enzyme; measured here: COMT max response; stronger effect = lower value
[5] = target: Guanidinoacetate N-methyltransferase (Homo sapiens) (UniProt Q14353); experiment: as above; settings: MTase-Glo luminescence, SAH detection, recombinant enzyme; activity change, negative = inhibition: at 57.3 µM (top of the series)
[6] = target: Nicotinamide N-methyltransferase (Homo sapiens) (UniProt P40261); experiment: as above; settings: MTase-Glo luminescence, SAH detection, recombinant enzyme; measured here: NNMT max response; stronger effect = lower value
[7] = target: Phenylethanolamine N-methyltransferase (Homo sapiens) (UniProt P11086); experiment: as above; settings: MTase-Glo luminescence, SAH detection, recombinant enzyme; measured here: PNMT max response; stronger effect = lower value
[8] = NCATS anti-infectives library activity on HEK293 viability as a counter-qHTS vs the C. elegans viability qHTS (AID 1745854);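 also: HEK293 cells exposed to compounds for 24 hr before the viability read; % is scaled to controls: 0 for no effect and ±100 for the full control effect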
Summary of the method: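 Cytotoxicity in human HEK293 cells is measured by ATP-dependent CellTiter-Glo luminescence following a 24 hr incubation with titrated library compounds at 37C. Top final concentration is 41.7 uM.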

[9] = NCATS anti-infectives library activity on the primary C. elegans qHTS viability assay (AID 1745855; calls by dose curve; also: potency is read from the fitted curve at half-maximal effect)
Summary of the method: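 Viability is taken from GFP fluorescence of PE254-GFP-FLuc C. elegans imaged by laser cytometry over 7 days. Ten L1 worms per well grow at 21 °C on TOP10 E. coli capsules with titrated compound; levamisole marks toxicity.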

[10] = Viability counterscreen for antagonist of constitutive androstane receptor (CAR) against the NCATS DSHEA and TCM libraries (AID 1794837);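 also: compound exposure lasted 24 h before viability reading; 0% is about no effect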
Summary of the method: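 Counterscreen performed in a 1536-well qHTS format using HepG2-CYP2B6-hCAR cells; samples titrated in the presence of 48 uM CITCO, with viability measured fluorometrically (405/540 nm) after 24 h.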

Phenylethanolamine N-methyltransferase (Homo sapiens), sequence (P11086 whole entry, looked up): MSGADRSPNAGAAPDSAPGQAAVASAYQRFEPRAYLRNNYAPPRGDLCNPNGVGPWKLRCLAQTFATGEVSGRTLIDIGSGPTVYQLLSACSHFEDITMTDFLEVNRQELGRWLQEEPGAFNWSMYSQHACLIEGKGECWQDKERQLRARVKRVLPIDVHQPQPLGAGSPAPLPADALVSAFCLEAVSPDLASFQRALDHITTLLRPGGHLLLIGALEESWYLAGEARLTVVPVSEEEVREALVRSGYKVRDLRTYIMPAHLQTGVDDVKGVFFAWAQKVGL
Catechol O-methyltransferase (Homo sapiens), sequence (P21964 whole entry, looked up): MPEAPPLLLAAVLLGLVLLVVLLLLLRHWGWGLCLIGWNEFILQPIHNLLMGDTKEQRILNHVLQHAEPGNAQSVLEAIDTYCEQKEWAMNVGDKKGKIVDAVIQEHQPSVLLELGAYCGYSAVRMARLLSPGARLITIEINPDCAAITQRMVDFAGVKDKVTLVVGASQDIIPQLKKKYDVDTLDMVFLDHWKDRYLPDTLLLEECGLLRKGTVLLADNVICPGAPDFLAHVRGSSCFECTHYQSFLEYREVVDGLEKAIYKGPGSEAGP
Nicotinamide N-methyltransferase (Homo sapiens), sequence (P40261 whole entry, looked up): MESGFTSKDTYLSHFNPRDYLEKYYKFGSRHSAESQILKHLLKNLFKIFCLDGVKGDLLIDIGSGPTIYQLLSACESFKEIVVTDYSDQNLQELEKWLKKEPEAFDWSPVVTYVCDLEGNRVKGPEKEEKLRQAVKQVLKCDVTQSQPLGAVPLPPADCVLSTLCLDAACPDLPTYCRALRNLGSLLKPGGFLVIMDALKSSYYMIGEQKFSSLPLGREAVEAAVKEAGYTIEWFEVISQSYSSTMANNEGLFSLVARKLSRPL
Rap guanine nucleotide exchange factor 3 (Homo sapiens), sequence (O95398 whole entry, looked up): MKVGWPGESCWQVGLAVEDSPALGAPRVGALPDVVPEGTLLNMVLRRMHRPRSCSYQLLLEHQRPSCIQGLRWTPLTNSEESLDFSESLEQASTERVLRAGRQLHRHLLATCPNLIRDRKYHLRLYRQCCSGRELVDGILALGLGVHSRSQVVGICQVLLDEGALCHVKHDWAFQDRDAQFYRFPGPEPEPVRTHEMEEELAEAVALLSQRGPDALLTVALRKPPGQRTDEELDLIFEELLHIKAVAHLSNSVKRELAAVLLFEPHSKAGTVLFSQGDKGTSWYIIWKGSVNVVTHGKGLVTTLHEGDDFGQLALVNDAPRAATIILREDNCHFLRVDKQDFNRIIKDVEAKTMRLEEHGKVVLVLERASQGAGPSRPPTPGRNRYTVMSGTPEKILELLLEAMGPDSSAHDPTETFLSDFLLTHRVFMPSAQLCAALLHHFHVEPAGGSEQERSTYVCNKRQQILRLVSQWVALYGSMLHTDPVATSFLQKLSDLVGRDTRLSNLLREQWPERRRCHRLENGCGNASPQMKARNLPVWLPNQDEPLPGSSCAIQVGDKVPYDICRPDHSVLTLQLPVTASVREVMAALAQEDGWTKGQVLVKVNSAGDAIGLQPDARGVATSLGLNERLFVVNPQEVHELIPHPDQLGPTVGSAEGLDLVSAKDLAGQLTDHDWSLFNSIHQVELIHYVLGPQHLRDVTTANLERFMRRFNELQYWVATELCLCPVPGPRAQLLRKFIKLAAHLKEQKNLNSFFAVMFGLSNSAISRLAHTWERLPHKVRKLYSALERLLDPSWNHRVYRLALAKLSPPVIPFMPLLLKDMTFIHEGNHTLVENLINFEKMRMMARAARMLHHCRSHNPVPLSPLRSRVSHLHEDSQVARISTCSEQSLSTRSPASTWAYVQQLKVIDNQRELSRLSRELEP

For `O=c1cc(-c2ccc(O)c(O)c2)oc2cc(O)cc(O)c12`, the outcome [1] was “inactive”, the outcome [2] was “inactive” and the Potency [3] was “inactive”.

With `Nc1[nH]nc2nnc(-c3c(-c4ccccc4)nn4ccccc34)cc12` the activity [4] was -90.6%, the Potency [5] was 19.2 µM (active) and the activity [6] was -76.8%. It also gave an activity [7] of -92.5%.

In the case of `COc1cc2c(cc1Cc1cccc(Cl)c1F)c(=O)c(C(=O)O)cn2[C@H](CO)C(C)C`, the outcome [8] is reported as “inactive”.

For `N[C@@H](CC(=O)N1CCn2c(nnc2C(F)(F)F)C1)Cc1cc(F)c(F)cc1F`, the outcome [8] was “inactive”.

For `c1cc(OCCN2CCCCC2)cc(-c2n[nH]c3ccc(-c4ncn[nH]4)cc23)c1`, the activity [4] was -3.59%, the activity change, negative = inhibition [5] was 2.7% and the activity [6] was -12.9%. For the same compound, the activity [7] was -6.71%.

Compound `Cc1ccc2c(c1)c1c(n2CCc2ccc(C)nc2)CCN(C)C1` has an activity [4] of -6.68%, an activity change, negative = inhibition [5] of -3.88% and an activity [6] of -13.3%. For the same compound, the activity [7] was -2.48%.

Compound `NS(=O)(=O)c1ccc(Nc2nc(OCC3CCCCC3)c3[nH]cnc3n2)cc1` has an activity [4] of -14.9%, an activity change, negative = inhibition [5] of -2.65% and an activity [6] of -73.9%. The activity [7] was -14.7%.

For `Cc1ccc2c(=O)c3cccc(CC(=O)O)c3oc2c1C`, the outcome [8] was “inactive”.

With `NC(=O)c1nnn(Cc2cc(Cl)c(C(=O)c3ccc(Cl)cc3)c(Cl)c2)c1N` the outcome [1] was “inactive” and the outcome [2] was “inactive”.

In the case of `CNC(=O)[C@H](Cc1ccccc1)NC(=O)[C@H](CC(C)C)[C@H](CSc1cccs1)C(=O)NO`, the outcome [8] is reported as “inactive”.

With `c1ccc(-c2oc3ncnc(NC[C@@H]4CCCO4)c3c2-c2ccccc2)cc1` the activity [4] was -58.1%, the Potency [5] was 24.1 µM (active) and the activity [6] was -46.6%. It also gave an activity [7] of -56.7%.

In the case of `C[C@@]1(c2cc(-c3cncnc3)c(F)cc2F)CCSC(N)=N1`, the outcome [8] is reported as “inactive”.

`CC(C)CNc1ccnc(NCc2csc(-c3ccccc3)n2)n1` showed an activity [4] of -9.21%, an activity change, negative = inhibition [5] of -8.39% and an activity [6] of -34.7%. It also gave an activity [7] of -20.3%.

With `CN(C)CCCNC(=O)c1ccc(-c2cc(O)c3ncccc3c2)cc1` the activity [4] was -84% and -99.6%, the activity change, negative = inhibition [5] was 2.82% and 3.64% and the activity [6] was -0.93% and -8.84%. For the same compound, the activity [7] was -2.71% and -2.66% and the Potency [9] was “inactive”.

For `OC[C@H]1O[C@@H](OCCc2ccc(O)cc2)[C@H](O)[C@@H](O)[C@H]1O`, the outcome [10] was “inactive” and the Potency [3] was “inactive”.

With `CNC(=O)c1c(-c2ccc(F)cc2)oc2cc(N(CCO)S(C)(=O)=O)c(C3CC3)cc12` the outcome [8] was “inactive”.

In the case of `CC(C)[C@H](O)C(=O)N[C@@H](C)C(=O)N[C@@H]1C(=O)N(C)CCc2ccccc21`, the outcome [8] is reported as “inactive”.

With `COc1ccc(-c2nc3ccc(C4=NNC(=O)CC4C)cc3[nH]2)cc1` (stereo unspecified) the outcome [8] was “inactive”.

For `COc1ccc2ccc(=O)oc2c1CC=C(C)C`, the outcome [8] was “inactive”.

For `CC(=O)Nc1cccc(-n2c(=O)n(C3CC3)c(=O)c3c(Nc4ccc(I)cc4F)n(C)c(=O)c(C)c32)c1`, the Potency [9] was 2.3 µM (active).

For `CCN1CCC(n2cc(CNc3cc(Cl)c4ncc(C#N)c(Nc5ccc(F)c(Cl)c5)c4c3)nn2)CC1`, the activity [4] was -89.7%, the Potency [5] was 10.8 µM (active) and the activity [6] was -81.6%. For the same compound, the activity [7] was -91.4%.

For `CN(C)CCN(Cc1ccc(Cl)cc1)c1ccccn1`, the outcome [8] was “inactive”.

For `CCN1C[C@H](C)n2c(c(O)c3c(=O)n(Cc4ccc(F)c(Cl)c4)nc(C(=O)NC)c32)C1=O`, the outcome [8] was “inactive” and the Potency [9] was “inactive”.

Compound `Cc1ccccc1-n1c(Cn2nc(-c3cccc(O)c3)c3c(N)ncnc32)nc2cccc(C)c2c1=O` has an activity [4] of -10.8%, an activity change, negative = inhibition [5] of 0% and an activity [6] of -28.8%. The activity [7] was 1.94%.

Compound `Clc1ccc(C2(c3ccc(-c4cn[nH]c4)cc3)CCNCC2)cc1` has an activity [4] of 0.191%, an activity change, negative = inhibition [5] of 0% and an activity [6] of -22.3%. The activity [7] was -4.19%.

With `Fc1ccc(CNc2ncnc3ccc(F)cc23)cc1` the outcome [8] was “inactive”.

In the case of `CC(C)(F)C[C@H](N[C@@H](c1ccc(-c2ccc(S(C)(=O)=O)cc2)cc1)C(F)(F)F)C(=O)NC1(C#N)CC1`, the outcome [8] is reported as “inactive”.

For `Nc1ncnc2c1c(-c1cccc(OCc3ccccc3)c1)cn2C1CC(CN2CCC2)C1` (stereo unspecified), the activity [4] was -26%, the Potency [5] was 30.4 µM (active) and the activity [6] was -29.1%. It also gave an activity [7] of -91.7%.

In the case of `CCOC(=O)c1c(CSc2ccccc2)n(C)c2cc(Br)c(O)c(CN(C)C)c12`, the outcome [8] is reported as “inactive”.

`CNC(=O)c1ccc2c(C(=Nc3cccc(CN(C)C)c3)c3ccccc3)c(O)[nH]c2c1` gave an activity [4] of -17.1%, an activity change, negative = inhibition [5] of -9.55% and an activity [6] of -21.7%. The activity [7] was -16.3%.

In the case of `CN1CCc2c(n(Cc3ccc(C(=O)NO)cc3)c3ccccc23)C1`, the activity [4] is reported as 0%, the activity change, negative = inhibition [5] is reported as 0.311% and the activity [6] is reported as -0.568%. It also gave an activity [7] of 4.88%.

With `Cc1cc2nc3c(=O)[nH]c(=O)nc-3n(CC(O)C(O)C(O)CO)c2cc1C` (stereo unspecified) the Potency [3] was 25.1 µM (active).

In the case of `CC1(COc2ccc3c(c2)ncn3-c2ccc3cccc(N4CCC(N)CC4)c3n2)COC1`, the activity [4] is reported as -30.2%, the Potency [5] is reported as 42.9 µM (active) and the activity [6] is reported as -29.9%. The activity [7] was -30.6%.

For `Cc1ccc(S(=O)(=O)OCC(=O)Nc2ccc(C(=O)O)c(O)c2)cc1`, the outcome [8] was “inactive” and the Potency [9] was 12.9 µM (active).

In the case of `O=C(O)c1nc(=O)[nH]c(=O)[nH]1`, the outcome [8] is reported as “inactive”.

In the case of `Cc1cn([C@@H]2C[C@@H](O)[C@H](CO)O2)c(=O)[nH]c1=O`, the outcome [8] is reported as “inactive”.

With `Nc1ncnc2c1ncn2[C@@H]1O[C@H](CO)[C@@H](O)[C@@H]1O` the outcome [8] was “inactive”.

Compound `CNC1CCC(N(Cc2cccc(-c3ccncc3)c2)C(=O)c2sc3ccccc3c2Cl)CC1` (stereo unspecified) has an activity [4] of -14.8%, an activity change, negative = inhibition [5] of -1.13% and an activity [6] of -65.2%. For the same compound, the activity [7] was -20.3%.

In the case of `CC(C)CN(C[C@@H](O)[C@H](Cc1ccccc1)NC(=O)O[C@H]1CO[C@H]2OCC[C@H]21)S(=O)(=O)c1ccc(N)cc1`, the outcome [8] is reported as “inactive”.

From PubChem BioAssay (NCATS)
